“And” between values parts separate entries of the source, which are not always exact repeats. Equal entries are not always repeated. Among all 5,500 compounds or so, about 2,000 (36%) were called active. Not shown: some 18% with an inconclusive outcome. No stated cut-off is given here; in the data, active means normalized growth mostly below about 0.91 (no sharp cut-off); inconclusive means no clear call, values can overlap the other calls; inactive means mostly above about 0.92. This is one part of the list.
Test: chemical genetic growth profiling, strain panel (AID 1159580);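 further: tested at 20 µM; growth read once vehicle control cultures reached saturation at 30 °C; 1 = growth at the plate median or of vehicle wells; lower values mean less growth of the strain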
Conditions: S. cerevisiae deletion strains, growth OD

Measured: normalized growth

COC(=O)C[C@H]1C(C)(C)[C@@H](O)[C@@H]2CC3=C4CC(O)O[C@@H](c5ccoc5)[C@]4(C)CCC3[C@@]1(C)C2=O (some centres not stated)
inactive: locus YAL013W, strain DEP1, active compounds read low 1.01 | locus YAL021C, strain ccr4, active compounds read low 1.01 | locus YAL026C, strain drs2, active compounds read low 1.06 | locus YAL030W, strain snc1, active compounds read low 1.03 | locus YBL061C, strain skt5, active compounds read low 1.03 | locus YBR009C, strain hhf1, active compounds read low 1.02 | locus YBR021W, strain FUR4, active compounds read low 1.07 | locus YBR023C, strain chs3, active compounds read low 1 | locus YBR171W, strain sec66, active compounds read low 1.05 | locus YBR229C, strain ROT2, active compounds read low 1 | locus YBR231C, strain swc5, active compounds read low 1.03 | locus YBR279W, strain paf1, active compounds read low 1.03 | locus YCL011C, strain gbp2, active compounds read low 1 | locus YCL016C, strain dcc1, active compounds read low 0.99 | locus YCL029C, strain bik1, active compounds read low 0.99 | locus YCL069W, strain vba3, active compounds read low 1.01 | locus YCR088W, strain abp1, active compounds read low 1.02 | locus YDL005C, strain med2, active compounds read low 1.03 | locus YDL035C, strain GPR1, active compounds read low 1.03 | locus YDL040C, strain nat1, active compounds read low 1.02 | locus YDL074C, strain BRE1, active compounds read low 1.01 | locus YDL101C, strain DUN1, active compounds read low 1 | locus YDL134C, strain PPH21, active compounds read low 0.978 | locus YDL185W, strain tfp1, active compounds read low 0.962 | locus YDL192W, strain arf1, active compounds read low 0.989 | locus YDR001C, strain nth1, active compounds read low 1.02 | locus YDR069C, strain doa4, active compounds read low 1.02 | locus YDR101C, strain arx1, active compounds read low 0.999 | locus YDR137W, strain rgp1, active compounds read low 1.01 | locus YDR159W, strain sac3, active compounds read low 1.09 | locus YDR162C, strain NBP2, active compounds read low 0.987 | locus YDR195W, strain ref2 1.01 | locus YDR297W, strain sur2, active compounds read low 1.03 | locus YDR318W, strain mcm21, active compounds read low 0.991 | locus YDR334W, strain swr1, active compounds read low 1.03 | locus YDR335W, strain msn5, active compounds read low 1.01 | locus YDR388W, active compounds read low 0.984 | locus YDR392W, strain spt3, active compounds read low 0.938 | locus YDR502C, strain sam2, active compounds read low 0.981 | locus YEL003W, strain gim4, active compounds read low 1.05 | locus YEL037C, strain rad23, active compounds read low 1.03 | locus YEL061C, strain CIN8 (second series), active compounds read low 1.02 | locus YEL061C, strain CIN8, active compounds read low 1.01 | locus YER015W, strain faa2, active compounds read low 1.01 | locus YER016W, strain bim1, active compounds read low 1.02 | locus YER110C, active compounds read low 0.98 | locus YER111C, strain swi4, active compounds read low 1.03 | locus YER155C, strain BEM2 (second series), active compounds read low 1.08 | locus YER155C, strain BEM2, active compounds read low 0.998 | locus YER167W, strain BCK2, active compounds read low 1.01 | locus YFR010W, strain ubp6, active compounds read low 1.05 | locus YGL078C, strain dbp3, active compounds read low 0.97 | locus YGL086W, strain mad1, active compounds read low 1.02 | locus YGL167C, strain pmr1, active compounds read low 1.02 | locus YGL173C, strain kem1, active compounds read low 1.06 | locus YGL227W, strain vid30, active compounds read low 1.03 | locus YGL240W, strain doc1, active compounds read low 1.04 | locus YGL248W, strain PDE1, active compounds read low 1.01 | locus YGL253W, strain hxk2, active compounds read low 1.04 | locus YGR078C, strain PAC10, active compounds read low 0.985 | locus YGR135W, strain pre9, active compounds read low 0.95 | locus YGR229C, strain SMI1, active compounds read low 1.04 | locus YGR252W, strain gcn5, active compounds read low 0.981 | locus YHR013C, strain ard1, active compounds read low 1.01 | locus YHR027C, strain rpn1, active compounds read low 1.02 | locus YHR030C, strain SLT2, active compounds read low 1.01 | locus YHR079C, strain IRE1 (second series), active compounds read low 0.984 | locus YHR079C, strain IRE1, active compounds read low 1.01 | locus YHR094C, strain hxt1, active compounds read low 0.979 | locus YHR129C, strain ARP1, active compounds read low 1 | locus YHR142W, strain chs7, active compounds read low 0.994 | locus YHR200W, strain rpn10, active compounds read low 0.996 | locus YIL066C, strain RNR3, active compounds read low 1.02 | locus YIL073C, strain SPO22, active compounds read low 0.916 | locus YIL125W, strain kgd1, active compounds read low 0.987 | locus YIR030C, strain dcg1, active compounds read low 0.976 | locus YJL092W, strain hpr5, active compounds read low 1.03 | locus YJL095W, strain BCK1 (second series), active compounds read low 1.02 | locus YJL095W, strain BCK1, active compounds read low 0.977 and 1.02 | locus YJL115W, strain asf1, active compounds read low 1.03 | locus YJL129C, strain trk1, active compounds read low 1 | locus YJL134W, strain LCB3, active compounds read low 1 | locus YJL154C, strain vps35, active compounds read low 1.02 | locus YJL164C, strain tpk1, active compounds read low 1.01 | locus YJL166W, strain qcr8, active compounds read low 1.03 | locus YJL168C, strain set2, active compounds read low 0.991 | locus YJL187C, strain SWE1 (second series), active compounds read low 0.987

From PubChem BioAssay AID1159580 (chemical genetic matrix, 2015)
